# Screening data deposited in PubChem by Sanford-Burnham Center for Chemical Genomics.
# CD11b adhes enh: enhancers of human CD11b/CD18 binding to fibrinogen | P05107+P11215 | K562 CD11b/CD18 adhesion to fibrinogen, ATPlite luminescence | activation, % at 10 µM | 93,000 compounds, 0.07% hits;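 active = 10 µM primary screen giving 50% or more activity, confirmed by 40% or more on retest at that dose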
# CD11b adhes inh: blocks human CD11b/CD18 adhesion to fibrinogen. P05107+P11215. K562 CD11b/CD18 adhesion to fibrinogen, ATPlite luminescence; Mn2+ added to activate the integrin. inhibition, % at 10 µM. 93,000 compounds, 0.54% hits. AID 1497;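 active = primary inhibition of 50% or more at 10 µM, then 40% or more on retest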
# CYP2C19 inh: human CYP2C19 inhibition; CYP2C19 Supersomes, luciferin-H EGE luminescence, 30 min; inhibition, % at 5 µM; 96,000 compounds, 21% hits; AID 778;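 active = CYP2C19 inhibition above a set limit at 5 µM in the primary screen, cut at about 50% in these data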;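 also: plate controls were negative control wells for no effect and 2.5 mM tranylcypromine positive control for full effect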
# CYP2C19 act: activators of human cytochrome P450 2C19; P33261; recombinant CYP2C19, luciferin-H EGE luminescence; hits give high values; 0 = fully inhibited enzyme, 1 = untreated enzyme; activation factor at 5 µM; 96,000 tested, under 10 active; AID 1025;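 active = activation factor of at least 2 at 5 µM in the primary screen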;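 also: 0 = wells with 2.5 mM tranylcypromine and 1 = vehicle-only wells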
# CYP2C9 activ: activators of human CYP2C9; 96,000 compounds, 1.4% hits; recombinant CYP2C9, luciferin-H conversion, luminescence; hits give high values; factor 1 = untreated enzyme, 0 = blocked; activation factor at 5 µM;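 active = activation factor of 2 or more for CYP2C9 at a 5 µM dose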;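 also: 0 = sulfaphenazole-blocked wells and 1 = vehicle-only wells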
# Target sequence (P11712 whole entry, looked up): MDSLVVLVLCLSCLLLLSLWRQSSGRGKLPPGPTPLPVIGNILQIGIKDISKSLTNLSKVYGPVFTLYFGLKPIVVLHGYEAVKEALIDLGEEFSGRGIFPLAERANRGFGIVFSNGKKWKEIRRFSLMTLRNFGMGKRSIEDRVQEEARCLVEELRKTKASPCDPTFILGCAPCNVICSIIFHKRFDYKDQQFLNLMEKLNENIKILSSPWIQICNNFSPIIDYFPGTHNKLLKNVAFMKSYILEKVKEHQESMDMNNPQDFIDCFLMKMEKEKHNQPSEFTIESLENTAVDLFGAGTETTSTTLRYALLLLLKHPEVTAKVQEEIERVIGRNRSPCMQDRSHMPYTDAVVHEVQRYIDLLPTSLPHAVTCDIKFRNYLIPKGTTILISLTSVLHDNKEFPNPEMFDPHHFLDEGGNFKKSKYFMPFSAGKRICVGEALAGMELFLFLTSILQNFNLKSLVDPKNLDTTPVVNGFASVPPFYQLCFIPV
# CYP2C9 inh: blocks human cytochrome P450 2C9; CYP2C9 Supersomes, luciferin-H conversion, luminescence; inhibition, % at 5 µM; P11712; AID 777; 96,000 compounds, 20% hits;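 active = blocking of liver enzyme CYP2C9 beyond about 50% at 5 µM, limit read from the data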
# Active calls of the source: *; · = no result given. A selection: hits, their analogues and other compounds. The true share with any hit is near 28%.
SMILES,CD11b adhes enh,CD11b adhes inh,CYP2C19 inh,CYP2C19 act,CYP2C9 activ,CYP2C9 inh
COc1ccc(Br)cc1CNC(=O)C1CCN(S(=O)(=O)N2CCCCC2)CC1,·,·,23,0.8,2.2*,-119
Cn1nnc(NCc2cc(Br)ccc2OCc2cccs2)n1,4,-14,37,0.6,0.6,44
Cn1c(=O)c2sccc2n2c(CCCC(=O)NCc3ccc4c(c3)OCO4)nnc12,·,·,77*,0.2,0.9,6
Cc1cc(Br)c2[nH]c3c(c2c1)CCCC3=O,0,0,13,0.9,1.4,-35
COc1ccccc1OCC(=O)NNC(=O)C(=O)N1CCCC1,-1,20,·,·,·,·
CCCn1c(SCC(=O)Nc2cc(Cl)ccc2OC)n[nH]c1=O,-3,-7,90*,0.1,0.9,8
CCOP(=O)(c1ccc(N(C)C)cc1)C(O)c1ccc(Cl)cc1 (configuration not stated),3,21,80*,0.2,1.1,-10
Cc1cc(C)cc(N2C(=O)CC(n3ccnc3)C2=O)c1 (configuration not stated),3,5,34,0.7,1,1
Cc1ccc(SCC(=O)N2CCCC2)cc1,-1,-1,27,0.7,1,3
Cc1ccc(-n2c(C)nc3c(cnn3-c3ccc(C)c(C)c3)c2=O)cc1C,28,8,7,0.9,0.9,5
CN1CCN(C(=O)CN(c2cccc(Cl)c2)S(=O)(=O)c2ccccc2)CC1,2,-16,7,0.9,0.7,31
CCn1c(=O)n(-c2ccc(Cl)cc2)c(=O)c2c3c(sc21)COC(C)(C)C3,·,·,23,0.8,0.7,26
CCOC(=O)N1CCN(C(=O)C(NC(=O)C2CCC(C)CC2)C(C)C)CC1 (configuration not stated),0,-8,-6,1.1,0.7,34
O=C1N=C(N2CCC(Cc3ccccc3)CC2)S/C1=C/c1cn[nH]c1-c1ccccc1,·,·,48,0.5,0.4,60*
CC1(C)Cc2noc(N)c2C(C)(C)N1OC(=O)c1cccs1,0,-3,98*,0,0.2,83*
N#Cc1c(N)sc(=S)c2c1CCN(Cc1ccccc1)C2,72,-11,74*,0.3,0.3,69*
CCN(CC)S(=O)(=O)c1ccc(NC(=O)c2ccccc2N(C)S(C)(=O)=O)cc1,-4,-48,6,0.9,0.4,61*
COC(=O)c1ccc(CSc2nccn2C)cc1,-4,-26,65*,0.3,1.1,-11
Cc1cc(C)nc(SCC(=O)Nc2ncc(C(F)(F)F)cc2Cl)n1,3,-7,·,·,·,·
CC(=O)Nc1ccccc1NC(=O)CN(C)S(=O)(=O)c1ccc(C)cc1,-6,-5,80*,0.2,1.2,-16
O=C(NC1CCCCC1)N(Cc1cc2cc3c(cc2[nH]c1=O)OCCO3)CC1CCCO1 (configuration not stated),-5,2,10,0.9,0.9,15
CCC1Oc2ccc(C)cc2N(CC(=O)NCc2ccccc2OC)C1=O (configuration not stated),·,·,91*,0.1,1.3,-29
Cc1cc(Nc2ccc(F)cc2C)n2nc(C)nc2n1,-3,-9,-19,1.2,1.1,-13
CCOC(=O)n1c(=O)n(Cc2ccc(Cl)c(Cl)c2)c2ccccc21,-3,35,51*,0.5,0.5,53*
O=C(Nc1ccc(Cl)cc1C(=O)NCc1cccnc1)c1ccco1,1,-23,23,0.8,0.4,58*
SMILES,CD11b adhes enh,CD11b adhes inh,CYP2C19 inh,CYP2C19 act,CYP2C9 activ,CYP2C9 inh
O=C(Nc1ccccc1)c1ccc(CSc2ncccn2)cc1,·,·,44,0.6,0.6,43
CCOC(=O)N1CCC(NC(=O)CCc2nc(-c3ccccc3F)no2)CC1,-2,10,60*,0.4,0.4,59*
COc1ccc(N(Cc2ccco2)C(=O)c2ccccc2F)cc1OC,3,-21,71*,0.3,0.2,80*
Cc1nc(-c2cnn(-c3ccccc3)c2)c2cc(C)oc2n1,-3,-19,-8,1.1,1,-3
COc1cc(S(=O)(=O)NCC2COCCO2)ccc1-n1cnnn1 (configuration not stated),0,1,28,0.7,0.9,8
NC(=O)CN1CCN(C(=O)NC2CCCCC2)CC1,0,-11,-15,1.2,1.2,-17
Nc1ccccc1C#Cc1ccccc1,·,·,53*,0.5,0.8,18
CCOc1ccccc1NC=C1C(=O)OC2(CCCCC2)OC1=O,-4,-4,13,0.9,2.6*,-163
O=S1(=O)N=C(Oc2ccccc2)c2ccccc21,0,6,2,1,1,2
COc1ccc(NC(C)=O)cc1NC(C)C(=O)Nc1ccccc1F (configuration not stated),-4,0,24,0.8,0.9,8
Cc1ccc(NC(=O)c2ccc3c(c2)OCCO3)cc1S(=O)(=O)Nc1cccc(Cl)c1,-6,98,·,·,·,·
CCn1c(N)c(C(=O)N2CCOCC2)sc1=S,2,2,8,0.9,0.9,11
Cc1cccc(N2CCN(C(=O)c3cccn4c(=O)c5c(C)c(C)sc5nc34)CC2)c1C,2,9,92*,0.1,0,96*
O=C1[C@H]2[C@@H](C(=O)N1c1cc(Cl)cc(Cl)c1)[C@]1(C(=O)Nc3ccccc31)N1CCC[C@@H]21,-2,-6,52*,0.5,0.1,90*
COC(=O)c1sc(S(=O)(=O)Nc2ccc(Br)cc2)c(C(=O)OC)c1C,-7,91*,·,·,·,·
O=C(COc1cc(Cl)c(Cl)cc1Cl)NCCN1CCOCC1,-1,8,65*,0.4,0.9,6
O=c1[nH]c2ccccc2c(=O)n1Cc1ccccc1,-3,7,37,0.6,1,-4
CCOC(=O)c1c(C)[nH]c(NC(=O)N2CCOCC2)c1C,0,-7,-10,1.1,1,-3
O=C(CN1NS(=O)(=O)c2ccccc2C1=O)Nc1ccccc1OC(F)F,-2,1,13,0.9,0.7,34
CCCC(=O)Nc1cccc(Oc2nc(C)cc(C)c2C#N)c1,3,5,26,0.7,0.8,24
COc1ccc(NC(=O)CSc2nccn2-c2ccccc2)cc1,-3,-28,86*,0.1,0.3,69*
COC(=O)Cc1c(C)c2c(OCc3nn[nH]n3)cc(C)cc2oc1=O,-6,1,7,0.9,0.8,17
